Screening results deposited in PubChem by National Center for Advancing Translational Sciences (NCATS).
An excerpt weighted towards active compounds, which were near 7.5% of everything screened.
ELG1 genotox: induces genotoxicity in HEK293T cells with luciferase-tagged ELG1. HEK293T ELG1-luciferase reporter, luminescence, 16 h. Potency, µM (doses to about 46 µM), for the others: at the highest dose activity change, positive = activation, usual class: activators. actives 1.3% (n = 330,000); further: % of control where 0% means no effect; nearly all actives have a fitted effect of over 60% in size
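Step 1: seed 2,000 HEK293T ELG1-luciferase cells per well. Step 2: add compound or DMSO, incubate 16 hr at 37 °C. Step 3: ONE-Glo, 30 min at room temperature, read luminescence.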
FLuc modulator: firefly luciferase modulation, counter-screen for miR-21 project; P08659; purified FLuc, Km substrates, luminescence inhibition; actives 6.9% (n = 360,000); AID 588342; Potency, µM (top dose mostly 57.5 µM), inactives show at the top dose activity change, negative = inhibition, actives largely listed as inhibitors;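 further: plate controls were vehicle for no effect and reference inhibitor for full effect; nearly all actives have a fitted effect of over 55% in size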
Target sequence (P08659 whole entry, looked up): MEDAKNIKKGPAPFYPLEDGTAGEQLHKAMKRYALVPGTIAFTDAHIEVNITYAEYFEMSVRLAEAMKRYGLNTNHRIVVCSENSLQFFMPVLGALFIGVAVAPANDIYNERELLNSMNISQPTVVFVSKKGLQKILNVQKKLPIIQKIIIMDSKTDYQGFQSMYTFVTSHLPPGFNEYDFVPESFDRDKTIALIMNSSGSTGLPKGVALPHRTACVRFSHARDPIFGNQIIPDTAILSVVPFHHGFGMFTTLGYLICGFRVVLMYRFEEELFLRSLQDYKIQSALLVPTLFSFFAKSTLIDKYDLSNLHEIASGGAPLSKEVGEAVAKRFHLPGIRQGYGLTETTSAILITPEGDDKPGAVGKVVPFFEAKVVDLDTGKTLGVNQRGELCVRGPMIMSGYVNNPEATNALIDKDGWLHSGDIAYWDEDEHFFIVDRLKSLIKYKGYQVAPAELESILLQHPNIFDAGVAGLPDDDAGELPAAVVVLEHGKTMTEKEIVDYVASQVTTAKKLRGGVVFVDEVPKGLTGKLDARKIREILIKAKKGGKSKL
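Purified P. pyralis luciferase, 10 nM final, with Km-level 10 uM D-luciferin and 10 uM ATP in 50 mM Tris acetate pH 7.5, 10 mM Mg acetate, 0.01% Tween-20, 0.05% BSA; 6-point qHTS titration about 60 µM downward; luminescence read.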
Rab9 prom act: activators of Rab9 promoter; Huh7 Rab9 promoter-luciferase reporter, luminescence, 24 h; Potency, µM (titrated, usually from 9.22 µM), for the others: at the highest dose activation, negative = inhibition, usual class: activators; actives 2.8% (n = 320,000); AID 485297; further: % of control where 0% means no effect; nearly all actives have a fitted effect of over 60% in size
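Luminescence from Amplite-detected luciferase (10 minutes, ambient) reports Rab9 promoter activation. Before that, stable Rab9-luciferase Huh7 cells (1500/well, reduced-serum OP-MEM I plus 10% FBS) were exposed to compound for 24 hours at 37C.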
SMN2 splice up: SMN2 splice variant enhancement. HEK293 SMN2-luciferase splicing reporter, luminescence, 30-36 h. Potency, µM (titrated, usually from 46.1 µM), for the others: at the top dose activity change, positive = activation, hits mostly activators. actives 2.8% (n = 210,000); further: % of control where 0% means no effect; nearly all actives have a fitted effect of over 55% in size
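HEK293 cells carry an SMN2 minigene-luciferase reporter in which exon 7 inclusion puts luciferase in frame. Cells were seeded at 2000 cells/well, attached for 10-12 hours, then exposed to compounds for 30-36 hours at 37C before ONE-Glo luminescence.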
NPC1 promoter act: NPC1 promoter activation; Huh7 NPC1 promoter luciferase reporter, 24 h; Potency, µM (doses to about 9.22 µM), without a hit: at the highest dose activation, actives largely listed as activators; actives 2.4% (n = 320,000); AID 485313; further: % of control where 0% means no effect; nearly all actives have a fitted effect of over 60% in size
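In 1536-well qHTS, Huh7 cells harboring an NPC1 promoter–luciferase construct received compound for 24 h; activation was quantified by luminescence following luciferase reagent addition.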
Starred values were filed as active, the others as inactive; [ ] = another dose, or the depositor's remark. The call rests on the fitted dose curve; in most records, active means well fitted curve in the direction sought with a large enough effect; inconclusive means small, poorly fitted or top-dose-only effect, or another doubt; inactive means no such curve, though single readings can be large; an effect the other way counts as inactive or inconclusive. Potency means the concentration at half of the fitted maximal effect.

What do the screens show for `C=C1SC(=Nc2ccccc2Cl)N(C(=O)c2sc3ccccc3c2Cl)C12CCCCC2`?
ELG1 genotox: 5.9%; FLuc modulator: 21.3µM*; Rab9 prom act: 22.8%; NPC1 promoter act: 10.1%

What do the screens show for `Cc1cc(C)nc(Nc2n[nH]c(C)n2)n1`?
ELG1 genotox: -1.6%; FLuc modulator: -2.4%; Rab9 prom act: -2.8%; NPC1 promoter act: -4.7%

Results for CCc1ccc(S(=O)(=O)n2c(C)nc3ccccc32)cc1 ?
ELG1 genotox: 1.4%; FLuc modulator: -2.5%; Rab9 prom act: 6.9%; NPC1 promoter act: 2.1%

What do the screens show for `CCN1CCN(C(=O)c2cc3c(s2)-c2c(C)cccc2OC3)CC1`?
ELG1 genotox: inconclusive; FLuc modulator: 10.7µM*; Rab9 prom act: 3.98µM*; NPC1 promoter act: inconclusive

What do the screens show for `Clc1ccccc1Cn1c(/C=C/c2ccco2)nc2ccccc21`?
ELG1 genotox: -1.2%; FLuc modulator: 10.7µM*; Rab9 prom act: 2.4%; SMN2 splice up: -0.2%; NPC1 promoter act: -2.4%

How did Brc1ccc(-c2nc(-c3ccccn3)no2)o1 do in these assays?
ELG1 genotox: inconclusive; FLuc modulator: 1.51µM*; Rab9 prom act: inconclusive; SMN2 splice up: 2.51µM*; NPC1 promoter act: 0.562µM*

What do the screens show for `O=[N+]([O-])c1cc2c(cc1C=Nc1ccccc1)OCO2`?
ELG1 genotox: 1.0%; FLuc modulator: -13.0%; Rab9 prom act: 0.2%; SMN2 splice up: -8.3%; NPC1 promoter act: -0.8%

What do the screens show for `COc1cc(/C=C/C(=O)c2cccc([N+](=O)[O-])c2)cc(OC)c1OC`?
ELG1 genotox: -7.9%; FLuc modulator: -1.4%; Rab9 prom act: -7.3%; SMN2 splice up: 5.2%; NPC1 promoter act: -2.3%

What do the screens show for `Cc1nc(SC(C)C(=O)Nc2ccccc2C)cc(-c2ccccc2)n1` (centres undefined)?
FLuc modulator: -7.7%

How did CCOC(=O)c1cc(OC(=O)c2cccc(C)c2)n(-c2ccccc2)n1 do in these assays?
FLuc modulator: -2.4%; SMN2 splice up: 12.6%

Results for COc1ccc(NC(=O)CSc2ncc(-c3ccc(F)cc3)n2Cc2ccco2)cc1 ?
ELG1 genotox: -6.7%; FLuc modulator: 3.3%; Rab9 prom act: -5.9%; SMN2 splice up: -61.4%; NPC1 promoter act: -1.6%

How did CCOC(=O)C1(C(=O)O)NC(=O)CC1c1ccccc1 (centres undefined) do in these assays?
ELG1 genotox: 0.8%; FLuc modulator: -0.8%; Rab9 prom act: 6.3%; SMN2 splice up: -14.1%; NPC1 promoter act: 0.4%

What do the screens show for `CC(=O)c1c(C)[nH]c(C(=O)Nc2ccc(S(=O)(=O)N(C)C)cc2)c1C`?
ELG1 genotox: 7.9%; FLuc modulator: -2.3%; Rab9 prom act: 1.9%; NPC1 promoter act: -9.5%

Results for CC(C)(C)c1ccc(C(=O)NCc2nnc(SCC(=O)NC3CCCCC3)o2)cc1 ?
ELG1 genotox: 3.6%; FLuc modulator: 19µM*; Rab9 prom act: 6.6%[1.84 µM]; NPC1 promoter act: 2.2%

How did CCOC(=O)c1cnc(Nc2ccc(OCC)cc2)nc1C do in these assays?
ELG1 genotox: inconclusive; FLuc modulator: inconclusive; Rab9 prom act: 24.9%; SMN2 splice up: 7.9%; NPC1 promoter act: inconclusive

How did Cn1c(SC2CCCCC2=O)nnc1-c1ccccc1F (centres undefined) do in these assays?
ELG1 genotox: 5.0%; FLuc modulator: 6.2%; Rab9 prom act: -5.5%; SMN2 splice up: 18.7%; NPC1 promoter act: 0.3%

How did CCSc1cc(C)nc2c(-c3ccccc3)cnn12 do in these assays?
ELG1 genotox: 9.2µM*; FLuc modulator: 3.01µM*; Rab9 prom act: -4.4%; NPC1 promoter act: -5.7%

What do the screens show for `CCOC(=O)CSc1nc(N)c2c3c(sc2n1)CCCC3`?
ELG1 genotox: 23.1%; FLuc modulator: 9.53µM*; Rab9 prom act: 2.1%; SMN2 splice up: -5.0%; NPC1 promoter act: 5.6%

How did O=C(Oc1ccc(Cl)cc1)N1CCOCC1 do in these assays?
ELG1 genotox: -0.9%; FLuc modulator: -11.7%; Rab9 prom act: 9.4%; NPC1 promoter act: -2.0%

Results for Clc1ccc(CCNc2ncnc3nc[nH]c23)cc1 ?
ELG1 genotox: -1.7%; FLuc modulator: -19.0%; Rab9 prom act: -7.3%; SMN2 splice up: -63.1%; NPC1 promoter act: 0.0%

What do the screens show for `O=C(COc1ccccc1[N+](=O)[O-])N/N=C/C=C/c1ccco1`?
ELG1 genotox: 7.6%; FLuc modulator: -0.5%; Rab9 prom act: 12.9%; SMN2 splice up: 8.2%; NPC1 promoter act: 10.1%

How did O=C(N/N=C/c1ccco1)c1cc(C2CC2)[nH]n1 do in these assays?
ELG1 genotox: inconclusive; FLuc modulator: 13.5µM*; Rab9 prom act: inconclusive; NPC1 promoter act: inconclusive

What do the screens show for `NC(=O)Cc1ccc(C(=O)c2ccccc2F)s1`?
ELG1 genotox: 6.4%; FLuc modulator: -0.6%; Rab9 prom act: 5.5%; SMN2 splice up: 17.5%; NPC1 promoter act: 0.2%

Results for Cc1ccc2nc(-c3c[nH]c4ccccc34)c(Nc3ccccc3C)n2c1 ?
FLuc modulator: -1.5%; SMN2 splice up: inconclusive

Results for NC(=O)Cc1ccc(Nc2nnc(-c3ccccc3)c3ccccc23)cc1 ?
ELG1 genotox: 7.5%; FLuc modulator: 21.3µM*; Rab9 prom act: 1.8%; SMN2 splice up: -0.5%; NPC1 promoter act: 6.2%

Results for COc1ccc(OC)c(-c2csc(NC(=O)Cc3ccccc3OC)n2)c1 ?
ELG1 genotox: 5.7%; FLuc modulator: 9.53µM*; Rab9 prom act: -0.3%; NPC1 promoter act: 0.0%

Results for O=C(NC1CCCCC1)N(CCN1CCOCC1)Cc1cc2cc3c(cc2[nH]c1=O)OCCO3 ?
ELG1 genotox: 5.2%; FLuc modulator: 1.6%; Rab9 prom act: 2.9%; SMN2 splice up: -7.9%; NPC1 promoter act: -3.6%

Results for CCOc1ccc(NC(=O)CSc2nc3c([nH]c4ccccc43)c(=O)n2C)cc1 ?
ELG1 genotox: 1.8%; FLuc modulator: -1.5%; Rab9 prom act: -0.8%; SMN2 splice up: 9.2%; NPC1 promoter act: 11.3%

What do the screens show for `CCCCOc1ccc(C(=O)Nc2cc(C)c(OCC(=O)N3CCOCC3)c(C)c2)cc1`?
ELG1 genotox: -5.9%; FLuc modulator: 2.13µM*; Rab9 prom act: 0.5%; SMN2 splice up: -68.2%; NPC1 promoter act: 14.0%

What do the screens show for `COc1ccc(N2CCCC2)c(NC(=O)c2ccc([N+](=O)[O-])o2)c1`?
ELG1 genotox: -16.0%; FLuc modulator: 4.1%; Rab9 prom act: -1.5%; NPC1 promoter act: -5.1%

How did O=C(N/N=C/c1cccc(OCc2ccccc2)c1)c1ccc(Br)cc1 do in these assays?
ELG1 genotox: 1.3%; FLuc modulator: -8.9%; Rab9 prom act: 5.8%; SMN2 splice up: -3.8%; NPC1 promoter act: 2.5%

How did CCOn1c(=O)c(-c2cc3ccccc3o2)[n+]([O-])c2ccccc21 do in these assays?
ELG1 genotox: inconclusive; FLuc modulator: inconclusive; Rab9 prom act: 2.82µM*; SMN2 splice up: 15.8µM*; NPC1 promoter act: 3.55µM*

What do the screens show for `Cc1cnc2ncc3sccc3c2c1`?
ELG1 genotox: -3.9%; FLuc modulator: 2.8%; Rab9 prom act: -3.7%; SMN2 splice up: -8.5%; NPC1 promoter act: 0.6%
